# Test results published in article PMC7862700, “An all-to-all approach to the identification of sequence-specific readers for epigenetic DNA modifications on cytosine”.
# Assays:
# Experiment in all cases: DAPPL (digital affinity profiling via proximity ligation, sequencing); 10 mM Tris-HCl pH 7.5, 50 mM NaCl, 1 mM DTT, 4% glycerol, room temperature, 30 min; GST-TFs on glutathione beads, 16-mer random dsDNA library, 0.1% formaldehyde crosslink after washing; high values mean tight binding
# Settings in all cases: protein: recombinant; tags: N-terminal GST; dsDNA, one strand shown
# FLI1 = molecular target: T1, FLI1 (Homo sapiens, UniProt Q01543 1-452)
# T1 sequence: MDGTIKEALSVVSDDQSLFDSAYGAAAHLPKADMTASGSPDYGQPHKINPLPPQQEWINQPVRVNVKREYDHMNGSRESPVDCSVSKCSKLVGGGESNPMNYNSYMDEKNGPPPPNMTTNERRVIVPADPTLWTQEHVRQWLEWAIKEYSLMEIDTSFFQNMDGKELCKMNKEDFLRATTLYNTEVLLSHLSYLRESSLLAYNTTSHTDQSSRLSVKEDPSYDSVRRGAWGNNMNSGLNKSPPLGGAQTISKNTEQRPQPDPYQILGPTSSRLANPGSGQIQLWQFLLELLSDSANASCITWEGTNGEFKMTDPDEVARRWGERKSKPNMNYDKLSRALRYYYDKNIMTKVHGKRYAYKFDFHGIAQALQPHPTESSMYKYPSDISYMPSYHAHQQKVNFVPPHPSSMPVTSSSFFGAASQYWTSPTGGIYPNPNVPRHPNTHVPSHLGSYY
# How it was run: (§1)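 Beads coated with glutathione captured GST-fused human transcription factors that had been expressed in yeast, and the factors were then given DNA barcodes and pooled with a tag-only sample. The pools were incubated with 200 nmole of a random double-stranded 16-mer DNA library in Tris/NaCl/DTT/glycerol buffer for 30 min at room temperature, washed, crosslinked with 0.1% formaldehyde and proximity-ligated with BsaI/T4 ligase at 37 °C for 1 h. PCR amplification and Illumina NextSeq500 sequencing came last. Binding signal is each hexamer's read frequency for a factor divided by its frequency for the tag-only sample.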
# ELK1 = molecular target: T2, ELK1 (Homo sapiens, UniProt P19419 1-428)
# T2 sequence: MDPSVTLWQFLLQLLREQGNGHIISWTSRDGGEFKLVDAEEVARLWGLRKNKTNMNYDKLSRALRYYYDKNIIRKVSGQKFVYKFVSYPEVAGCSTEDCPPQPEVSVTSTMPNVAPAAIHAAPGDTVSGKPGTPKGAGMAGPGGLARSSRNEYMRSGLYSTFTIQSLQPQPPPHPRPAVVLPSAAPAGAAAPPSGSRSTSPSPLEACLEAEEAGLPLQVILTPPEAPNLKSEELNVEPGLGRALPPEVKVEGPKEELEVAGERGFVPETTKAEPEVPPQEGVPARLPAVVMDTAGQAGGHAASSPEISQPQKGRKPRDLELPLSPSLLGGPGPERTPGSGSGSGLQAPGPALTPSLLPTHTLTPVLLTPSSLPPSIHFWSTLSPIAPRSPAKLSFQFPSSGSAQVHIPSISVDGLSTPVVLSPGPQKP
# How it was run: as §1
# GABPA = molecular target: T3, GABPA (Homo sapiens, UniProt Q06546 1-454)
# T3 sequence: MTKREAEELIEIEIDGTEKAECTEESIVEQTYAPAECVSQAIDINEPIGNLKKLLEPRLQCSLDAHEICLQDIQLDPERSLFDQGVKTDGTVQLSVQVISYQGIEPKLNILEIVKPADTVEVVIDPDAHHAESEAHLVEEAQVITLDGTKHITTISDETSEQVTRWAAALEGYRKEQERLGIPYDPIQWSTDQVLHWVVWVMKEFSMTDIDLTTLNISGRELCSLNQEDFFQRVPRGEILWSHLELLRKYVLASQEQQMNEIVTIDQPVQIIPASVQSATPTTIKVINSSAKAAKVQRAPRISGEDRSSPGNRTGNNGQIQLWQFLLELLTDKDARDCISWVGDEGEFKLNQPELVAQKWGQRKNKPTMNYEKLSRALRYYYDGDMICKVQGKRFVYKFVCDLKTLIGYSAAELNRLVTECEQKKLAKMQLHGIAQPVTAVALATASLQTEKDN
# How it was run: as §1
# ERG = molecular target: T4, ERG (Homo sapiens, UniProt P11308 1-479)
# T4 sequence: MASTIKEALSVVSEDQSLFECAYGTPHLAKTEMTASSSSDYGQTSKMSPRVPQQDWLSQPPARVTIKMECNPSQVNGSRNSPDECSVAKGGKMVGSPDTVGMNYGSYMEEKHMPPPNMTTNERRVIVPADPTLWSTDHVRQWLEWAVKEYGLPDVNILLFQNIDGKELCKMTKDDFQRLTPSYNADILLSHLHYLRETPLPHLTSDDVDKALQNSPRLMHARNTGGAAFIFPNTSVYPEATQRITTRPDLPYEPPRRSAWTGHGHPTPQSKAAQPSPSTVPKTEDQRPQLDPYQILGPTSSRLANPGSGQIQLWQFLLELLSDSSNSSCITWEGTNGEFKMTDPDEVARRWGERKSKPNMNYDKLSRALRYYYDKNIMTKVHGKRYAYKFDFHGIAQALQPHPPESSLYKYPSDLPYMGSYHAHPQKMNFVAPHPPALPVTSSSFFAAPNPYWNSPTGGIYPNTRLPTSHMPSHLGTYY
# How it was run: as §1
# ELF1 = ELF1 (Homo sapiens, UniProt P32519 1-619)
# Sequence of ELF1 (P32519 whole entry): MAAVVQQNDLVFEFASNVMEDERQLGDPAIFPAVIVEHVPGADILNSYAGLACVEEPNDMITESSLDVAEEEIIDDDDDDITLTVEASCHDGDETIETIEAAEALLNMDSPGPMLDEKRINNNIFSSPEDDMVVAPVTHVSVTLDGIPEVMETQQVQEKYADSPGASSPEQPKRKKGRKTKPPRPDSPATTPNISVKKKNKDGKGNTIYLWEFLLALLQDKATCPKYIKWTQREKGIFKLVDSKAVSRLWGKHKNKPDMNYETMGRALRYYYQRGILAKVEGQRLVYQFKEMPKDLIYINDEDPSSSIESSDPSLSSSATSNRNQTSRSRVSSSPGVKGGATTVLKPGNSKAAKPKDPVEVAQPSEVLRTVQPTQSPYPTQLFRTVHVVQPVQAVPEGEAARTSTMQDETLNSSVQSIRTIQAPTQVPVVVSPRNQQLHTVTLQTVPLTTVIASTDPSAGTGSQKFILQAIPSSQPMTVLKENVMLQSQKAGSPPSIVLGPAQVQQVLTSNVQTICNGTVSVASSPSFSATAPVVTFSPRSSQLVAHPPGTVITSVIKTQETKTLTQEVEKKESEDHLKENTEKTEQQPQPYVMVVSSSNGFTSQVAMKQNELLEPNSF
# How it was run: as §1
# SPI1 = SPI1 (Homo sapiens, UniProt P17947 1-270)
# How it was run: as §1
# SPIB = SPIB (Homo sapiens, UniProt Q01892 1-262)
# Sequence of SPIB (Q01892 whole entry): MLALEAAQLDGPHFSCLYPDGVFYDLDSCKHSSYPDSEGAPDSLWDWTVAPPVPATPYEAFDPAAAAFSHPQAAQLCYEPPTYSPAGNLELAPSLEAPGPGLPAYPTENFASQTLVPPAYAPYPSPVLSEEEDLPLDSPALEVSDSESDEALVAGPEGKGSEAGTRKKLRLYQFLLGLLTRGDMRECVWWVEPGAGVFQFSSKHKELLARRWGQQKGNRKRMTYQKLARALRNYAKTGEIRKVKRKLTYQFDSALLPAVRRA
# How it was run: as §1
# FEV = molecular target: T5, FEV (Homo sapiens, UniProt Q99581 1-238)
# T5 sequence: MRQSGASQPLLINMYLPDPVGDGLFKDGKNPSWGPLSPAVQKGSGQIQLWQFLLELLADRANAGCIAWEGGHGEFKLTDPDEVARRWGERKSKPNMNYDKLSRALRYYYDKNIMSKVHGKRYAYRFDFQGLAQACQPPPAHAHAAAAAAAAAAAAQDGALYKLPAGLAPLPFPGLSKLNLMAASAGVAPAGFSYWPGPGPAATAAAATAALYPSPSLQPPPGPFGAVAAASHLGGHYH
# How it was run: as §1
# ETV5 = ETV5 (Homo sapiens, UniProt P41161 1-510)
# Sequence of ETV5 (P41161 whole entry): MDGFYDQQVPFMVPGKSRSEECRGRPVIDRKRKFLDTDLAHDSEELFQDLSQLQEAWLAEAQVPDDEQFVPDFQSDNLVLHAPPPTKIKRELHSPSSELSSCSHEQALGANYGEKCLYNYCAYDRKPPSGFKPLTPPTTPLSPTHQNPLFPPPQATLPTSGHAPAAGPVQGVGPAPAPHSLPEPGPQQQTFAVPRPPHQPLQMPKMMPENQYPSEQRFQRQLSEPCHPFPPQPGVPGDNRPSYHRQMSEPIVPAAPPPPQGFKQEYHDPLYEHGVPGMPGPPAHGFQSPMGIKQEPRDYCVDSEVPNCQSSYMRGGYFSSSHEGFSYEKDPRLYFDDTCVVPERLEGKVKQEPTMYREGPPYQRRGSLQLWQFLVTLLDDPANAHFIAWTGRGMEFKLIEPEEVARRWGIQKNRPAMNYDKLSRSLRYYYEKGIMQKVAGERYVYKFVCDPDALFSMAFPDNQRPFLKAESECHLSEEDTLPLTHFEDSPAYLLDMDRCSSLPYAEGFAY
# How it was run: as §1
# SPIC = molecular target: T6, SPIC (Homo sapiens, UniProt Q8N5J4 1-248)
# T6 sequence: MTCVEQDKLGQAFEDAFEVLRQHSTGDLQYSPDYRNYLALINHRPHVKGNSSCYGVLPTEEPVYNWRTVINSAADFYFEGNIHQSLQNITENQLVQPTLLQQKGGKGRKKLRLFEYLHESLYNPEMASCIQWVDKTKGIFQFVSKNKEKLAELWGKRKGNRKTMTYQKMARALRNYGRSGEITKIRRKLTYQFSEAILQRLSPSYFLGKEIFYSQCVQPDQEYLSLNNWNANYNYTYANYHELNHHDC
# How it was run: as §1
# ELF4 = ELF4 (Homo sapiens, UniProt Q99607 1-663)
# Sequence of ELF4 (Q99607 whole entry): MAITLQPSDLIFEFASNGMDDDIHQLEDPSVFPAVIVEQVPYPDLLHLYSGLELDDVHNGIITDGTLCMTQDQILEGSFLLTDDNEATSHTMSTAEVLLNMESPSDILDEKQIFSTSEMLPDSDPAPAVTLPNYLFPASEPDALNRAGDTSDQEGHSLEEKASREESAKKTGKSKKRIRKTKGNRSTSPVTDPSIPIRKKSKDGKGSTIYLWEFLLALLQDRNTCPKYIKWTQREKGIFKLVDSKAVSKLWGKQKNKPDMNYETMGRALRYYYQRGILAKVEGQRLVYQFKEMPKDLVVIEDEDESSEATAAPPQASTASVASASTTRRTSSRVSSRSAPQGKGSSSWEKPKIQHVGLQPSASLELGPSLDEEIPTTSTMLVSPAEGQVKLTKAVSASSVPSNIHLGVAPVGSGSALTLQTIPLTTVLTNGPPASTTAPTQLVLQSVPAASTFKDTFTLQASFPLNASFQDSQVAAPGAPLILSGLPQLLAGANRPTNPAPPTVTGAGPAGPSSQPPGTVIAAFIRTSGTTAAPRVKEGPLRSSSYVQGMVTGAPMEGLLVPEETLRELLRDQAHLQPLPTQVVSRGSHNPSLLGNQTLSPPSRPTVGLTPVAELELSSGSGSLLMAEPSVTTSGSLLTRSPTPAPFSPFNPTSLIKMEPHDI
# How it was run: as §1
# ELK4 = molecular target: T7, ELK4 (Homo sapiens, UniProt P28324-2 1-405)
# T7 sequence: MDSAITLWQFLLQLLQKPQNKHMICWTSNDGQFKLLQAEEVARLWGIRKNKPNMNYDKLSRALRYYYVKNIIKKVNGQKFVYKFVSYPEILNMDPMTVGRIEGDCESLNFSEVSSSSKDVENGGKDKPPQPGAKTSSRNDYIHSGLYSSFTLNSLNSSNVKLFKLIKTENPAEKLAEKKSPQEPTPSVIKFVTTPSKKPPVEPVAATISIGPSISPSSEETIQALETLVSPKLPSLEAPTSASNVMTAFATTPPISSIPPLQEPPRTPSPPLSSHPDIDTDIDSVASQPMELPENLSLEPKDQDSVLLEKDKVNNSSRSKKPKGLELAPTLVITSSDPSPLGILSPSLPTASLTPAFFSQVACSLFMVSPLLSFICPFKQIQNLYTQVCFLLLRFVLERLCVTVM
# How it was run: as §1
# ETV2 = molecular target: T8, ETV2 (Homo sapiens, UniProt O00321 1-342)
# T8 sequence: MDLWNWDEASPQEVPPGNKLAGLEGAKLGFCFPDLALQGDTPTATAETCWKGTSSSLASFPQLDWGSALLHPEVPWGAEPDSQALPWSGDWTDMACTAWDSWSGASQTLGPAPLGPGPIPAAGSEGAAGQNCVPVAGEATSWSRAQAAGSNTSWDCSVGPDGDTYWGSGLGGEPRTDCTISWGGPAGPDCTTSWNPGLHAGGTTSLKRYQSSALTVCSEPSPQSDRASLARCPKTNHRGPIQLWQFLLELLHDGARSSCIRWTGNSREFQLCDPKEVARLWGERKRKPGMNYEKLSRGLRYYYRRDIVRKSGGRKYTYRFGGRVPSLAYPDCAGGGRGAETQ
# How it was run: as §1
# ELF3 = molecular target: T9, ELF3 (Homo sapiens, UniProt P78545 1-371)
# T9 sequence: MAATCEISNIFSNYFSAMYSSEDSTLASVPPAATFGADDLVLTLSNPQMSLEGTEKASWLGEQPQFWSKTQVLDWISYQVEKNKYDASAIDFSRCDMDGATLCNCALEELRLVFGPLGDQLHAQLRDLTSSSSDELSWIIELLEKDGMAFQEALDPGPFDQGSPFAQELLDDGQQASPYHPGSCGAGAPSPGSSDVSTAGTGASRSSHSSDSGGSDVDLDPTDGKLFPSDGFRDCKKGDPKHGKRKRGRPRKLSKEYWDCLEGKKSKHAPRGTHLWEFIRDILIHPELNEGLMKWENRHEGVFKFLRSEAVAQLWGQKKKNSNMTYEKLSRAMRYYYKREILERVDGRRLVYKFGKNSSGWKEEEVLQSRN
# How it was run: as §1
# ETV1 = ETV1 (Homo sapiens, UniProt P50549 1-477)
# Sequence of ETV1 (P50549 whole entry): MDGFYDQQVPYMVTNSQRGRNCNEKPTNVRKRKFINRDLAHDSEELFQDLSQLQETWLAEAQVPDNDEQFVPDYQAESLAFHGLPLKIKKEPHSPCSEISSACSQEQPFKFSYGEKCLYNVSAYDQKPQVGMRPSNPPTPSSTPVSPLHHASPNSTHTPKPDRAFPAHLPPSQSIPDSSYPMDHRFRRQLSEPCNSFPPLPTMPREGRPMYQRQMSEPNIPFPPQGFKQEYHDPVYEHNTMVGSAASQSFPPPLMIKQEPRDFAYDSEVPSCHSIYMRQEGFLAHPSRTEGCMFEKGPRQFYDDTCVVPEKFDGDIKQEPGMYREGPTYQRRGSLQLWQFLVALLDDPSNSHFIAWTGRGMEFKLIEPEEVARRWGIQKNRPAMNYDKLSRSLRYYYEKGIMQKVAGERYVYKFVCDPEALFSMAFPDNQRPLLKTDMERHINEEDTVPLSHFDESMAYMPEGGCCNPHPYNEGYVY
# How it was run: as §1
# EHF = molecular target: T10, EHF (Homo sapiens, UniProt Q9NZC4 1-300)
# T10 sequence: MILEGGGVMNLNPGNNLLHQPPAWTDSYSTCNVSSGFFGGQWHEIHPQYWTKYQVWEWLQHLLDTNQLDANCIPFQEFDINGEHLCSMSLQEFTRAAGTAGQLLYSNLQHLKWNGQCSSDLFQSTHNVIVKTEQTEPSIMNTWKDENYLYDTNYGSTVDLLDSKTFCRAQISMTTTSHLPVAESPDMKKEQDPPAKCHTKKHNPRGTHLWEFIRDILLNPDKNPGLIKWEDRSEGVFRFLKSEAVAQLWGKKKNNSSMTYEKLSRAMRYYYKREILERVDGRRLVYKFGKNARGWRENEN
# How it was run: as §1
# ELK3 = molecular target: T11, ELK3 (Homo sapiens, UniProt P41970 1-407)
# T11 sequence: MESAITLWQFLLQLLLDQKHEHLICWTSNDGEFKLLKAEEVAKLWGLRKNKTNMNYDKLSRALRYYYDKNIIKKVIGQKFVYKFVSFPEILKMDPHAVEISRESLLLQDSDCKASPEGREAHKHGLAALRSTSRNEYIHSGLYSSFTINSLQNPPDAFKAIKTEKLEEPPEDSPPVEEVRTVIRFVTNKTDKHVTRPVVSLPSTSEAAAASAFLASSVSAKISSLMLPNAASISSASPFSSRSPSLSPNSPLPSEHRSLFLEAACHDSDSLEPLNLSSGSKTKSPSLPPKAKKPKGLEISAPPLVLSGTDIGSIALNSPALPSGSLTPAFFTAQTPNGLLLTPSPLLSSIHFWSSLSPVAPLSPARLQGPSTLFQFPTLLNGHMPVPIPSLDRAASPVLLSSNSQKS
# How it was run: as §1
sequence,measurement,setting,value
TGTCTG,binding signal,FLI1,"1 fold enrichment (6-mer frequency, TF over GST control)"
same,binding signal,ELK1,"1.1 fold enrichment (6-mer frequency, TF over GST control)"
same,binding signal,GABPA,"1.11 fold enrichment (6-mer frequency, TF over GST control)"
same,binding signal,ERG,"1.05 fold enrichment (6-mer frequency, TF over GST control)"
same,binding signal,ELF1,"1.06 fold enrichment (6-mer frequency, TF over GST control)"
same,binding signal,SPI1,"1.17 fold enrichment (6-mer frequency, TF over GST control)"
same,binding signal,SPIB,"1.16 fold enrichment (6-mer frequency, TF over GST control)"
same,binding signal,FEV,"1.15 fold enrichment (6-mer frequency, TF over GST control)"
same,binding signal,ETV5,"1.09 fold enrichment (6-mer frequency, TF over GST control)"
same,binding signal,SPIC,"1.33 fold enrichment (6-mer frequency, TF over GST control)"
same,binding signal,ELF4,"1.04 fold enrichment (6-mer frequency, TF over GST control)"
same,binding signal,ELK4,"1.02 fold enrichment (6-mer frequency, TF over GST control)"
same,binding signal,ETV2,"1.21 fold enrichment (6-mer frequency, TF over GST control)"
same,binding signal,ELF3,"1.21 fold enrichment (6-mer frequency, TF over GST control)"
same,binding signal,ETV1,"1.04 fold enrichment (6-mer frequency, TF over GST control)"
GATAGC,binding signal,FLI1,"1.11 fold enrichment (6-mer frequency, TF over GST control)"
same,binding signal,ELK1,"1.1 fold enrichment (6-mer frequency, TF over GST control)"
same,binding signal,GABPA,"1.13 fold enrichment (6-mer frequency, TF over GST control)"
same,binding signal,ERG,"1.02 fold enrichment (6-mer frequency, TF over GST control)"
same,binding signal,ELF1,"1.02 fold enrichment (6-mer frequency, TF over GST control)"
same,binding signal,EHF,"1.1 fold enrichment (6-mer frequency, TF over GST control)"
same,binding signal,SPI1,"1.05 fold enrichment (6-mer frequency, TF over GST control)"
same,binding signal,ELK3,"1.1 fold enrichment (6-mer frequency, TF over GST control)"
same,binding signal,FEV,"1.07 fold enrichment (6-mer frequency, TF over GST control)"
same,binding signal,ETV5,"1.04 fold enrichment (6-mer frequency, TF over GST control)"
same,binding signal,SPIC,"1.07 fold enrichment (6-mer frequency, TF over GST control)"
same,binding signal,ELF4,"1.06 fold enrichment (6-mer frequency, TF over GST control)"
same,binding signal,ELK4,"1.03 fold enrichment (6-mer frequency, TF over GST control)"
same,binding signal,ETV2,"1.18 fold enrichment (6-mer frequency, TF over GST control)"
same,binding signal,ELF3,"1.08 fold enrichment (6-mer frequency, TF over GST control)"
same,binding signal,ETV1,"1.02 fold enrichment (6-mer frequency, TF over GST control)"
